Records with an inconclusive call do not appear. Where a call stands in place of a potency, no number is given. The source made the active and inactive calls. Unless noted, calls come from the whole dose curve; as a rule, active = well fitted curve in the direction sought with a large enough effect in the repeat runs; inconclusive = weak or mixed curves; inactive = no such curve, though single readings can be large; an effect the other way counts as inactive or inconclusive.
Legend:
[1] = qHTS assay to test for compound auto fluorescence at 590 nm (red) in HepG2 cells (AID 720674); details: HepG2 autofluorescence, red 540/590 nm, 1 h; series mostly up to 46 µM
In short: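 Fluorescence at 590 nm emission following 540 nm excitation was recorded from HepG2 wells one hour after compound transfer, with DMSO-only wells as vehicle and Rose Bengal sodium equivalency as the scale.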

[2] = qHTS assay to test for compound auto fluorescence at 535 nm (green) in HepG2 cells (AID 720675); details: green autofluorescence 485/535 nm, 1 h; series mostly up to 46 µM
[3] = qHTS assay to test for compound auto fluorescence at 460 nm (blue) in HEK293 cells (AID 720678); details: blue autofluorescence 405/460 nm; series mostly up to 46 µM
In short: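 Auto fluorescence in the blue band was quantified as triamterene equivalency. HEK293 cells were seeded at 2,000/well, dosed after a 4-5 hr attachment, and kept overnight at 37C before the 405/460 nm reading.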

[4] = qHTS assay to test for compound auto fluorescence at 590 nm (red) in HEK293 cells (AID 720679); details: red autofluorescence 540/590 nm; series mostly up to 46 µM
In short: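 Autofluorescence equivalency to Rose Bengal sodium, 540/590nm, in HEK293 cells exposed overnight to 23 nL compound per well.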

[5] = qHTS assay to test for compound auto fluorescence at 535 nm (green) in HEK293 cells (AID 720680); details: green autofluorescence 485/535 nm; series mostly up to 46 µM
[6] = qHTS assay to test for compound auto fluorescence at 460 nm (blue) in HEK293 cell free culture (AID 720681); details: cell-free medium, autofluorescence 405/460 nm (blue); series mostly up to 46 µM
In short: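 Compounds were added to cell-free DMEM with 10% FBS and fluorescence read directly. The blue channel used 405 nm excitation and 460 nm emission, with triamterene as the reference fluorophore.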

[7] = qHTS assay to test for compound auto fluorescence at 535 nm (green) in HEK293 cell free culture (AID 720682); details: cell-free medium, green autofluorescence 485/535 nm; series mostly up to 46 µM
In short: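 Fluorescein serves as the green reference fluorophore; each compound's intrinsic emission at 535 nm (excitation 485 nm) is reported as an equivalent amount of that dye, measured in serum-containing DMEM without cells.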

[8] = qHTS assay to test for compound auto fluorescence at 590 nm (red) in HEK293 cell free culture (AID 720683); details: cell-free medium autofluorescence, Ex540/Em590 red; series mostly up to 46 µM
In short: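 Cell-free wells of DMEM with 10% FBS received compound, and intrinsic fluorescence was read at excitation/emission 540/590 nm. Values expressed as equivalence to Rose Bengal sodium.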

[9] = qHTS assay to test for compound auto fluorescence at 590 nm (red) in HepG2 cell free culture (AID 720684); details: cell-free medium autofluorescence, red 540/590 nm; series mostly up to 46 µM
In short: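 Auto fluorescence equivalency versus Rose Bengal sodium, red channel Ex/Em 540/590 nm; compounds in cell-free MEM/10% FBS; DMSO vehicle control.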

[10] = qHTS assay to test for compound auto fluorescence at 460 nm (blue) in HepG2 cell free culture (AID 720685); details: Cell-free culture medium, blue autofluorescence 405/460 nm; series mostly up to 46 µM
In short: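 Cell-free plates of MEM plus 10% FBS received 23 nL compound or DMSO vehicle; blue-channel (405/460 nm) intensity scored against triamterene as reference fluorophore.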

[11] = qHTS assay to test for compound auto fluorescence at 535 nm (green) in HepG2 cell free culture (AID 720686); details: Cell-free medium, green autofluorescence 485/535 nm; series mostly up to 46 µM
[12] = qHTS assay to test for compound auto fluorescence at 460 nm (blue) in HepG2 cells (AID 720687); details: autofluorescence 405/460 nm, 1 h; series mostly up to 46 µM
In short: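 HepG2 cells in MEM with 10% FBS, attached overnight at 37 C, were exposed to compound or DMSO for 1 hr at 37 C, 5% CO2. Blue fluorescence was read at 405/460 nm, with triamterene as reference fluorophore.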

[13] = qHTS assay for small molecule agonists of the p53 signaling pathway - cell viability (AID 651633; calls by dose curve; note: nearly all actives have a fitted effect of over 30% in size; note: potency is the fitted concentration of half-maximal effect); details: p53RE-bla HCT-116 viability, ATP luminescence, 16 h; series mostly up to 83.3 µM
In short: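 p53RE-bla cells were treated with compound for 16 hours at 37 C. Cytotoxicity was then measured as CellTiter-Glo luminescence after 30 min at room temperature.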

[14] = qHTS assay for small molecules that induce genotoxicity in human embryonic kidney cells expressing luciferase-tagged ATAD5 - cell viability (AID 651634; calls by dose curve; note: nearly all actives have a fitted effect of over 25% in size; note: potency is the fitted concentration of half-maximal effect); details: HEK293T ATAD5-luc cells viability, CellTiter-Fluor, 15.5 h; series mostly up to 83.3 µM
In short: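 Here HEK293T cells with the ATAD5 luciferase reporter are incubated with test compounds for 15.5 hr, and cytotoxicity is then gauged by measuring protease activity in live cells using fluorescence.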

[15] = qHTS assay for small molecule disruptors of the mitochondrial membrane potential (AID 720635); details: HepG2 mitochondrial membrane potential, Mito-MPS dye ratio; series mostly up to 83.2 µM; note: potency is the fitted concentration of half-maximal effect
In short: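 HepG2 cells exposed to compound 1 hr at 37C, then Mito-MPS dye 30 min. Ratio read of aggregate (540/590 nm) versus monomer (490/535 nm) fluorescence.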

[16] = qHTS assay for small molecule disruptors of the mitochondrial membrane potential - cell viability (AID 720634; calls by dose curve;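 note: human HepG2 liver cancer cells; nearly all actives have a fitted effect of over 20% in size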); details: HepG2 viability, ATP luminescence (CellTiter-Glo), 1 h; series mostly up to 83.2 µM
In short: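 Viability of HepG2 cells is scored from ATP content by luminescence; cells are exposed to compound for 1 hr at 37 C and 5% CO2, then dosed with m-MPI dye before the CellTiter-Glo reagent.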

[17] = target: Glucocorticoid receptor (Homo sapiens) (UniProt P04150); experiment: qHTS assay to identify small molecule agonists of the glucocorticoid receptor (GR) signaling pathway (AID 720691; active = well fitted activation curve with a large enough effect in the signal ratio in the repeat runs, not every such curve was filed as active; the % refers to the signal ratio); details: GR-bla HeLa, beta-lactamase reporter ratio, 18 h; activation: at 62.4 µM (top of the series)
In short: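 Compounds in DMSO, alongside positive controls, were added to GR-bla HeLa reporter cells and incubated 18 h at 37 C; GRE-driven beta-lactamase was detected by fluorescence after 2 h with FRET substrate at room temperature.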

[18] = target: Glucocorticoid receptor (Homo sapiens) (UniProt P04150); experiment: qHTS assay to identify small molecule antagonists of the glucocorticoid receptor (GR) signaling pathway (AID 720692; active = well fitted inhibition curve with a large enough effect in the signal ratio in the repeat runs, not every such curve was filed as active; the % refers to the signal ratio; note: potency is the fitted concentration of half-maximal effect); details: GR-bla HeLa, beta-lactamase FRET ratio, dexamethasone-stimulated, 18 h; series mostly up to 58.5 µM
In short: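 In a 1536-well cell format, compounds were added 4 h after seeding GR-bla HeLa cells, together with dexamethasone at 5 nM final; reporter activity was measured by FRET-substrate fluorescence following 18 h at 37 C.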

Sequence of Glucocorticoid receptor (Homo sapiens) (P04150 whole entry, looked up): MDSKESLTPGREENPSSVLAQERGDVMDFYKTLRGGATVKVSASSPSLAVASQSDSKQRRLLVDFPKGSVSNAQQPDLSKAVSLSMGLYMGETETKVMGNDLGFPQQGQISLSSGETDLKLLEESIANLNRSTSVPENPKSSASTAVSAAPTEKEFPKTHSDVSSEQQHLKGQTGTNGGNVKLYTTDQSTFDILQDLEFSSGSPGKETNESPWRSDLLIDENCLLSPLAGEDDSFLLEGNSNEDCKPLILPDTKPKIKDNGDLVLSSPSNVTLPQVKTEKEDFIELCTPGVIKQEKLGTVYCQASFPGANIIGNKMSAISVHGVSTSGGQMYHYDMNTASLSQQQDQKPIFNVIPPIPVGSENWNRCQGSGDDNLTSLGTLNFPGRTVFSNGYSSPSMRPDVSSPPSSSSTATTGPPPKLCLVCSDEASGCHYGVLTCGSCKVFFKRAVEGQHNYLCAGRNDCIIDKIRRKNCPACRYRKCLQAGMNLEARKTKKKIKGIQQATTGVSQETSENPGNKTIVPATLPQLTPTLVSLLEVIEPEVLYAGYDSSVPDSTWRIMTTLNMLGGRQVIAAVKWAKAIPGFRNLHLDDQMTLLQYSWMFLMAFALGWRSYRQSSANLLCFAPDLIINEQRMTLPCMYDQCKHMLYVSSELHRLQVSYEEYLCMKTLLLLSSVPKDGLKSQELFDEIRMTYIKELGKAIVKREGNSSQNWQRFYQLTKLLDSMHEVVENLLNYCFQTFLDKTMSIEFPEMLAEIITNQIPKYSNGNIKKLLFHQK

Row | SMILES | Potency [1] | Potency [2] | Potency [3] | Potency [4] | Potency [5] | Potency [6] | Potency [7] | Potency [8] | Potency [9] | outcome [10] | Potency [11] | outcome [12] | Potency [13] | Potency [14] | Potency [15] | Potency [16] | Potency [17] | Potency [18]
1 | Cc1ccccc1 | inactive | inactive | inactive | inactive | inactive | inactive | inactive | inactive | inactive | inactive | inactive | inactive | – | – | – | – | – | –
2 | CN=C1C=CC(=C(c2ccc(N(C)C)cc2)c2ccc(N(C)C)cc2)C=C1 | inactive | inactive | inactive | inactive | inactive | inactive | inactive | inactive | inactive | inactive | inactive | inactive | 18.8 µM (active) | 4.73 µM (active) | 0.0441 µM (active) | – | – | –
3 | CN1[C@@H]2CC[C@H]1CC(OC(c1ccccc1)c1ccccc1)C2 (stereo not given in full) | inactive | – | inactive | inactive | inactive | inactive | inactive | inactive | inactive | inactive | inactive | inactive | inactive | inactive | – | inactive | inactive | inactive
4 | COc1ccc(C[C@@H](C)NC[C@H](O)c2ccc(O)c(NC=O)c2)cc1 | inactive | inactive | inactive | inactive | inactive | – | inactive | inactive | inactive | inactive | inactive | inactive | – | – | – | inactive | inactive | inactive
5 | N#CC(c1ccc(Cl)cc1)c1c(Cl)cc(-n2ncc(=O)[nH]c2=O)cc1Cl (stereo not given) | inactive | inactive | inactive | inactive | inactive | inactive | inactive | inactive | inactive | inactive | inactive | inactive | 23.7 µM (active) | – | – | inactive | – | 23.9 µM (active)
6 | CO[C@H]1C[C@H](O[C@@H]2/C(C)=C/C[C@@H]3C[C@@H](C[C@]4(CC[C@H](C)[C@@H](C5CCCCC5)O4)O3)OC(=O)[C@@H]3C=C(C)/C(=N/O)[C@H]4OC/C(=C\C=C\[C@@H]2C)[C@]43O)O[C@@H](C)[C@@H]1O | inactive | inactive | inactive | inactive | inactive | inactive | inactive | – | inactive | inactive | inactive | inactive | – | inactive | – | inactive | inactive | inactive
7 | C=C1C(=O)O[C@H]2[C@H]1CC/C(C)=C\CC[C@@]1(C)O[C@@H]21 | inactive | inactive | inactive | inactive | inactive | inactive | inactive | inactive | inactive | inactive | inactive | inactive | – | – | – | inactive | – | –
8 | CC(=O)Nc1ccc(NC(=S)NC(=O)c2ccc(C(C)(C)C)cc2)cc1 | inactive | inactive | inactive | inactive | inactive | inactive | inactive | inactive | inactive | inactive | inactive | inactive | – | inactive | 2.11 µM (active) | inactive | inactive | –
9 | O=C1NCCN1c1ncc([N+](=O)[O-])s1 | inactive | inactive | inactive | inactive | inactive | inactive | inactive | inactive | inactive | – | inactive | inactive | – | – | – | inactive | inactive | inactive

From PubChem BioAssay (Tox21)
